Assay results from PubChem BioAssay.
A number with no mark means an inactive call. How the calls were made is not given here.

biological target: Pantothenate synthetase (Mycobacterium tuberculosis (strain ATCC 25618 / H37Rv)) (UniProt P9WIL5); experiment: Recombinant Mtb pantothenate synthetase (PanC) inhibitors, coupled enzyme, confirmatory (AID 375); conditions: coupled enzyme assay; at 10 µM, hits give high values;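 further: 0% = full reaction with vehicle and 100% = no enzyme background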
Sequence (P9WIL5 whole entry, looked up): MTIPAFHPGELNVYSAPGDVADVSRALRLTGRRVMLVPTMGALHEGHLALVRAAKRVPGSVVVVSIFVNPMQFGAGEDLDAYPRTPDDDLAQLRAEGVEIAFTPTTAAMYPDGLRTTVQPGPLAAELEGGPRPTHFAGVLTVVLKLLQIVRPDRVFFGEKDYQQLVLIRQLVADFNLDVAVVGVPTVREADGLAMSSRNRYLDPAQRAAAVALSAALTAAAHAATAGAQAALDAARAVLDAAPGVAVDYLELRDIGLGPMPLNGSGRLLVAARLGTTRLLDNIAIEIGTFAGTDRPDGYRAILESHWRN

Compared with `CCOC(=O)N1CCC2(CC1)CC(=O)c1c(ccc3oc(C(=O)O)c(C)c13)O2`, `COC(=O)c1oc2ccc(Br)cc2c1NC(=O)CN1CCN(C)CC1` is higher in inhibition: 0% for the first, 5% for the second.

Going from `CCN(Cc1cc2cc(OC)ccc2[nH]c1=O)C(=O)Cc1ccc(OC)cc1` to `C=CCc1cc(OC)ccc1OCC(O)CN1CCN(c2ccc(OC)cc2)CC1` (stereo not given), the inhibition rises from 0% to 1%.

`O=C(Nc1nc2c(s1)CCc1ccccc1-2)c1cccs1` and `O=C(Cc1nc2ccccc2s1)c1ccc(O)cc1O` are the same in inhibition: 8% for the first, 8% for the second.

`COc1ccc(C(=O)NC(=O)CSc2nnc(-c3ccco3)n2-c2ccccc2)cc1` and `NC(=O)CSc1nnc(-c2cnccn2)n1-c1ccccc1` are the same in inhibition: 0% for the first, 0% for the second.

Going from `CC(C)=CCCC(C)CN(C)CCc1ccccn1` (stereo not given) to `CCCCN(C)CCCNC(=O)CC1Oc2ccccc2NC1=O` (stereo not given), the inhibition rises from 0% to 6%.

Going from `Nc1nonc1-n1nnc(C(=O)c2ccccc2)c1-c1ccccc1` to `Cc1ccccc1C(=O)Nc1c(C(=O)N2CCCC2)cnn1-c1ccccc1`, the inhibition rises from 0% to 8%.

`O=C(Nc1cccnc1)Nc1ccccn1` and `O=C(Nc1ccc2oc(=O)ccc2c1)c1cccnc1` are the same in inhibition: 0% for the first, 0% for the second.

Going from `COc1cccc(N2CCN(c3c4c(nc5ncnn35)CCC4)CC2)c1` to `O=C(C1CCCN1S(=O)(=O)c1cccc2cccnc12)N1CCn2c1nc1ccccc12` (stereo not given), the inhibition rises from 0% to 6%.

`CCn1nc(CC(=O)Nc2nnc(CC(=O)N3CCCCC3)s2)c2ccccc2c1=O` and `COCCn1c(SCC(=O)Nc2nnc(C)s2)nnc1-c1c[nH]c2ccccc12` are the same in inhibition: 0% for the first, 0% for the second.

`CS(=O)(=O)N(CC(=O)N1CCc2ccccc2C1)c1ccc2c(c1)OCO2` and `CCCNC(=O)c1ccccc1NC(=O)CN(c1ccccc1OCC)S(C)(=O)=O` are the same in inhibition: 0% for the first, 0% for the second.

`Cc1csc(NC(=O)c2ccoc2C)n1` and `Cc1ccc(CNC(=O)c2coc(=O)c3ccccc23)o1` are the same in inhibition: 0% for the first, 0% for the second.

`COc1ccc(CCn2c(=N)c(C#N)cc3c(=O)n4ccccc4nc32)cc1` and `N#C/C(=C\c1ccc(O)c(O)c1)C(=O)NCCCc1ccccc1` are the same in inhibition: 0% for the first, 0% for the second.

`Cc1ccc(CNC(=O)C2CC(=O)OC23CCCC3)c(C)c1` (stereo not given) and `CCc1ccc(C(=O)NC2CCCCC2)s1` are the same in inhibition: 0% for the first, 0% for the second.

Compared with `CCCCOc1ccc(-c2nnn(CC(=O)NCc3ccco3)n2)cc1`, `O=C(OCCCN1C(=O)c2ccccc2C1=O)c1ccco1` is higher in inhibition: 0% for the first, 2% for the second.

`CCn1c(SCC(=O)N2CCOCC2)nc2c(c1=O)SC(C)C2` (stereo not given) and `O=C(C1CCN(C2CC(=O)N(c3ccc(F)cc3)C2=O)CC1)N1CCOCC1` (stereo not given) are the same in inhibition: 0% for the first, 0% for the second.

`CCOC(=O)c1c(C)oc2ccc(OCC(N)=O)cc12` and `CCOc1ccc2nc(NC(=O)C(NS(=O)(=O)c3cccs3)C(C)C)sc2c1` (stereo not given) are the same in inhibition: 0% for the first, 0% for the second.

Going from `O=C(NC1CCCCC1)c1ccc(S(=O)(=O)N2CCCCC2)cc1` to `Cc1cc(Cl)c(S(=O)(=O)NC2CCCCC2)cc1OCC(=O)Nc1nncs1`, the inhibition rises from 0% to 3%.

First: CCN(CC)c1ccc(-c2nn3c(-c4cccnc4)nnc3s2)cc1
Second: CCn1c(SCC(=O)Nc2ccc(Cl)cc2)nnc1C1CC1
The inhibition of the first is higher: 4% for the first, 0% for the second.

First: O=C(c1cc2ccccc2oc1=O)N1CCSC1c1ccco1 (stereo not given)
Second: C=CCn1c(SCC(=O)NCC2CCCO2)nc2scc(-c3ccco3)c2c1=O (stereo not given)
The inhibition of the first is higher: 8% for the first, 5% for the second.

First: CC(C)=CC(=O)Nc1ccc(Br)cc1
Second: COc1ccccc1NC(=O)N(Cc1ccccc1)c1ccccn1
The inhibition of the first is lower: 0% for the first, 6% for the second.
